Fam108B inh: counter-screen for RBBP9 inhibitors: inhibitors of mouse Fam108B. inhibition, % at 9.51 µM. hit rate 0.33% among 300,000. recombinant Fam108B, FP-Rh probe fluorescence polarization;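 active = inhibition above the screen mean inhibition plus 3 SD, computed separately per campaign, cut at about 18% in these data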;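 note: inhibitors lower polarization as less probe binds the enzyme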
LYPLA2 inh: blocks human lysophospholipase 2, a PME1 counter-screen. O95372. recombinant LYPLA2, FP-Rh probe fluorescence polarization. inhibition, % at 5.9 µM. hit rate 0.38% among 320,000. AID 2177;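 active = inhibition above the screen-wide mean plus 3 SD, limit set per campaign, cut at about 26% in these data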
Target sequence (O95372 whole entry, looked up): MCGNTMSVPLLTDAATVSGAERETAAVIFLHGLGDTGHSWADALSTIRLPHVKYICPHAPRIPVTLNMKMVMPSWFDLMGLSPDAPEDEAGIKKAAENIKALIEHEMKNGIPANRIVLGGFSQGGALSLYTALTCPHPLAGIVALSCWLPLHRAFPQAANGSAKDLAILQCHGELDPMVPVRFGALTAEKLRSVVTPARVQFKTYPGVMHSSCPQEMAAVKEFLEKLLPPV
GSTO1 counter: blocks human GSTO1 in RBBP9 counter-screen; recombinant GSTO1, activity-based probe fluorescence polarization; inhibition, % at 5.96 µM; hit rate 1.1% among 300,000; AID 1974;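 active = inhibition above the campaign mean inhibition plus 3 SD, cut at about 35% in these data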
Target sequence (P78417 whole entry, looked up): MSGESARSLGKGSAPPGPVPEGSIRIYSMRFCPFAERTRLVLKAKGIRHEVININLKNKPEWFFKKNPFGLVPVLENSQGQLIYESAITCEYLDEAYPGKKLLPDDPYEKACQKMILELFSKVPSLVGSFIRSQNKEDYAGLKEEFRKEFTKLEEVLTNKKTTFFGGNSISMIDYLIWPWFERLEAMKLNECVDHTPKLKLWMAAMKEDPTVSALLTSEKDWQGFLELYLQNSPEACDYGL
LYPLA1 inh: counter-screen for PME1 inhibitors: inhibitors of human LYPLA1 | O75608 | recombinant LYPLA1, FP-Rh probe fluorescence polarization | inhibition, % at 5.9 µM | hit rate 0.16% among 320,000 | AID 2174;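 active = inhibition above the mean of all tested compounds plus 3 SD, set per campaign, cut at about 14% in these data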;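 note: inhibitors block serine hydrolase probe labeling of LYPLA1 so polarization falls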
PAD4 FP inh: inhibitors of human PAD4; Q9UM07; recombinant PAD4, RCA probe fluorescence polarization; inhibition, % at 6.36 µM; hit rate 0.41% among 330,000;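 active = percent inhibition above a cutoff equal to the mean of all tested compounds plus 3 SD, cut at about 15% in these data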
PME-1 inh: PME-1 (human) inhibition; Q9Y570; recombinant PME-1, FP-Rh probe fluorescence polarization; inhibition, % at 5.9 µM; hit rate 0.53% among 320,000; AID 2130;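 active = inhibition above the campaign mean of all compounds plus 3 SD, cut at about 26% in these data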;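 note: competitive labeling of PME-1 active site by serine hydrolase directed probe; inhibitors block probe labeling so polarization falls and inhibition rises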
GSTO1 inh conf: GSTO1 (human) inhibition, confirmation | shares compounds with GSTO1 counter | recombinant GSTO1, probe fluorescence polarization | inhibition, % at 5.96 µM | hit rate 54% among 2,400 | AID 2176;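 active = inhibition above the primary screen's cutoff, its mean inhibition plus 3 SD, cut at about 35% in these data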;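 note: loss of polarization as inhibitors block binding of rhodamine sulfonate ester activity probe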
GSTO1 ABPP inh: blocks recombinant human glutathione S-transferase omega 1. shares compounds with GSTO1 counter. recombinant GSTO1, gel ABPP SE-Rh probe fluorescence. inhibition, % at 1 µM. hit rate 30% among 130;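 active = inhibition of the enzyme GSTO1 above about 75%, limit read from the data; inactive = inhibition below that limit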
Hits are given with their value; n = inactive; x = not tested or not shown. The list is not random: actives were taken first. Their share in the collection is about 1.8%.

SMILES | Fam108B inh | LYPLA2 inh | GSTO1 counter | LYPLA1 inh | PAD4 FP inh | PME-1 inh | GSTO1 inh conf | others
Cc1ccc(N(Cc2cc(=O)[nH]c3ccccc23)C(=O)CCl)c(C)c1 | n | n | 64.2 | n | n | n | 74.7 | GSTO1 ABPP inh=n
NS(=O)(=O)c1ccc(CCNC(=O)CNCCc2ccccc2)cc1 | n | n | n | n | n | n | x
Cc1ccc(NC(=O)c2cc(CC(C)C)nc3ccccc23)cc1 | n | n | 42 | n | n | n | n
COc1ccc(C(C(=O)NC2CCCCC2)N(C(=O)CCl)c2ccc(C)cc2)cc1 (stereo not given) | n | n | 89 | n | n | n | 95 | GSTO1 ABPP inh=88
COc1ccc(OCC(=O)OCC(=O)NC2CCCCC2C)cc1 (stereo not given) | x | n | x | n | n | n | x
COc1ccccc1N=Nc1ccc(O)c2ncccc12 | n | n | 50.9 | n | n | n | n
Cc1cc[n+](C2=C([O-])c3ccccc3C(=O)/C2=N\S(=O)(=O)c2cccs2)cc1C | n | n | 90 | n | n | n | 90
Oc1ccc(-c2cn3ccccc3n2)cc1O | n | n | 43 | n | n | n | n
Cc1cc(C)n2c(=O)c3ccc(Cl)cc3nc2c1C#N | n | n | 53 | n | n | n | n
COC(=O)c1ccc(CC(=O)c2c(C)cc(O)cc2O)o1 | n | n | 43.2 | n | n | n | n
CC(=O)c1ccc(Nc2c([N+](=O)[O-])ccc3nonc23)cc1 | n | n | n | n | n | n | x
COc1ccc(N=Nc2ccc3ccccc3c2)c(O)c1 | n | n | n | n | n | n | x
Clc1c2c(nc3ccccc13)CCC2 | n | n | 71 | n | n | n | n
CC1=NN(c2ccc(C(=O)O)cc2)C(=O)/C1=C\c1ccc(OC(=O)c2cccs2)cc1 | n | n | 54.5 | n | n | n | n
Cc1ccc(C(=O)NNc2cc(N3CCCC3)nc(N3CCCC3)n2)cc1 | n | n | 49 | n | n | n | 72
Cc1cc(C(=O)NC(C)C2CCCO2)c(C)o1 (stereo not given) | n | n | 42 | n | n | n | n
CCN(CC)c1ccc(S(=O)(=O)N2CCOCC2)cc1NC(=O)Nc1ccccc1 | x | x | x | x | n | x | x
Oc1ccc(Cl)cc1N=Nc1ccccc1 | n | n | n | n | n | n | x
Nc1ccccc1-c1nc2ccccc2c(=O)o1 | n | n | n | n | n | n | x
Cc1c(C(=O)Nc2nc(-c3ccccn3)cs2)oc2ccccc12 | x | n | x | n | n | n | x
O=C(O)CC1S/C(=N/N=C/c2ccc(-c3ccc(Cl)cc3[N+](=O)[O-])o2)NC1=O (stereo not given) | n | n | 50 | n | n | n | n
Cc1ccc(NC(=O)CCl)c(C)c1 | n | n | 82.0 | n | n | n | 90.7
CCCCn1cc(S(=O)(=O)c2ccccc2)c(=O)c2cc(C)ccc21 | n | n | n | n | n | n | x
CN(C)C(CNC(=O)C1CC(=O)N(Cc2ccccc2)C1)c1ccccc1 (stereo not given) | n | n | n | n | n | n | x
N=C1/C(=C/c2coc3ccccc3c2=O)C(=O)N=C2SC(c3ccco3)=NN12 | n | n | n | n | n | n | x
SMILES | Fam108B inh | LYPLA2 inh | GSTO1 counter | LYPLA1 inh | PAD4 FP inh | PME-1 inh | GSTO1 inh conf | others
CCOC(=O)c1c2c3c(cccc3[nH]c1=O)C(=O)c1ccccc1-2 | n | n | n | n | n | n | x
O=C(NCCN1CCOCC1)NC1(C(F)(F)F)Oc2ccccc2O1 | n | n | 57 | n | n | n | n
Cn1nnnc1Sc1ncnc2scc(-c3ccc(-c4ccccc4)cc3)c12 | x | x | x | x | n | x | x
CC1CC(C)(C)Nc2ccc(OC(=O)c3ccco3)cc21 (stereo not given) | n | n | 43 | n | n | n | n
Cc1ccc(N(CC2CO2)S(=O)(=O)c2ccc([N+](=O)[O-])cc2)cc1 (stereo not given) | n | n | 88 | n | n | n | 85 | GSTO1 ABPP inh=n
CCCCCCSc1ccc([C@@H]2[C@@H]3C(=O)N(C)C(=O)[C@@H]3[C@]3(C(=O)OC)CCCCN23)cc1OC | n | n | n | n | n | n | x
COc1ccc(C2C=C(c3ccc(F)cc3)NC(=S)N2)cc1OC (stereo not given) | n | n | n | n | n | n | x
O=C(/C=C/c1ccc(O)c(O)c1)OCCc1ccccc1 | n | n | n | n | n | n | x
Oc1ccc(Nc2nc(-c3ccccc3)nc3ccccc23)cc1 | n | n | n | n | n | n | x
CC(=O)Nc1cc(NC(C)=O)c(N=Nc2ccccc2)cc1C | n | n | n | n | n | n | x
c1ccc2c(c1)nnn2-c1ncnc2sc3c(c12)CCCC3 | n | n | n | n | n | n | x
CCCCNC(=O)CSc1nc2cc3c(cc2c(=O)n1CCC(=O)NCCc1ccc(OC)c(OC)c1)OCO3 | n | n | n | n | n | n | x
CN1CCN(C2=C(Cl)C(=O)C(c3cnc(N4CCCCC4)s3)=C(Cl)C2=O)CC1 | n | n | 84 | n | 23 | n | n
O=C(Nc1ccc(N2CCCC2)cc1)c1ccc(Br)o1 | n | n | n | n | n | n | x
O=C(CSc1nnc(-c2ccco2)c(-c2ccco2)n1)c1ccccc1 | n | n | 43.8 | n | n | n | n
Cc1cccc(C)c1NC(=S)NCCc1ccc(O)c(O)c1 | n | n | 38 | n | n | n | n
CC(C)c1ccc(NC(=O)C2CCCCN2S(=O)(=O)c2ccccc2)cc1 (stereo not given) | x | n | x | n | n | n | x
COc1cc(OC)cc(C(C(=O)NCc2ccccc2)N(Cc2ccco2)C(=O)c2ccno2)c1 (stereo not given) | n | n | n | n | n | n | x
COCC(=O)c1[nH]c2ccccc2c1C | n | n | n | n | n | n | x
Nc1ccc(N2CCCCC2)cc1N1CCCCC1 | n | n | 57 | n | n | n | n
CC(C)n1c(N2CCN(CC(=O)Nc3ccc4c(c3)OCCO4)CC2)nc2ccccc21 | n | n | n | n | n | n | x
CC1CN(Cc2c(O)ccc3c2oc(=O)c2ccccc23)CC(C)O1 (stereo not given) | n | n | 42 | n | n | n | 46
NS(=O)(=O)c1ccc(CCNC(=O)NC2(C(F)(F)F)Oc3ccccc3O2)cc1 | n | n | 47 | n | n | n | n
Cc1[nH]n(-c2ccccc2)c(=O)c1/C=N/NC(=O)c1cccc([N+](=O)[O-])c1 | n | n | n | n | n | n | x
CC(C)N(Cc1ccccc1)S(=O)(=O)c1cccs1 | n | n | n | n | n | n | x
C/C(=N\NS(=O)(=O)c1ccc(C(C)(C)C)cc1)c1ccccc1 | n | n | n | n | n | n | x
COc1ccc(-c2nc3ccccc3nc2-c2ccc(OC)c(OC)c2)cc1OC | n | n | n | n | n | n | x
Cc1cc(C)c2c(CCl)cc(=O)oc2c1 | n | n | 65 | n | n | n | 97
Cc1ccc(N(CC2CO2)S(=O)(=O)c2ccccc2[N+](=O)[O-])cc1 (stereo not given) | n | n | 87.1 | n | n | n | 96.7 | GSTO1 ABPP inh=n
COc1ccc(C(C(=O)NC2CCCCC2)N(C(=O)CCl)c2cccc(Cl)c2)cc1 (stereo not given) | n | n | 81 | n | n | n | 90 | GSTO1 ABPP inh=83

Assay outcomes from PubChem BioAssay.
